Results reported in PubChem BioAssay (NCATS).
Inconclusive results are not listed. Active and inactive are the calls of the source. Unless noted, the call rests on the fitted dose curve; in most records, active means well fitted curve in either direction with a large enough effect (not every such curve was filed as active); inconclusive means small, poorly fitted or top-dose-only effect, or another doubt; inactive means flat fitted curve, though single readings scatter.

How the values were obtained:
[1] = target: Cytochrome P450 3A4 (Homo sapiens) (UniProt P08684); assay: qHTS Assay for Inhibitors and Substrates of Cytochrome P450 3A4 (AID 884; active means well fitted curve in the direction sought with a large enough effect; an effect the other way counts as inactive or inconclusive; further: on the % scale 0 is the no-effect control and ±100 the full control effect; nearly all actives have a fitted effect of over 50% in size)
Sequence of Cytochrome P450 3A4 (Homo sapiens) (P08684 whole entry, looked up): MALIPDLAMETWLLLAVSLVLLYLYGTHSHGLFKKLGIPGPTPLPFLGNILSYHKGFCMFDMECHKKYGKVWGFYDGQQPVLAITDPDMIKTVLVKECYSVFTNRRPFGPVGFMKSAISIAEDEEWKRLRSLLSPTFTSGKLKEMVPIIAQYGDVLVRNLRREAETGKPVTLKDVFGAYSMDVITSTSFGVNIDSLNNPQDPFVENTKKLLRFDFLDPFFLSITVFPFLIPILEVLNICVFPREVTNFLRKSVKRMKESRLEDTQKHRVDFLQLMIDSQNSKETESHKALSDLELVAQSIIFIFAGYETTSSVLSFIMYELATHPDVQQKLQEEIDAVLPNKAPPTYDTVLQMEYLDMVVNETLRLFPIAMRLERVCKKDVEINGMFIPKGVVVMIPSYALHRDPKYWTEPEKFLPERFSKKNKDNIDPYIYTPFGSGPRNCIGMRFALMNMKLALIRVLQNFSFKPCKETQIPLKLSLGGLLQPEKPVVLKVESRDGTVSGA
Procedure, shortened: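 Luminescent readout of luciferin produced by CYP3A4 (20 nM) dealkylation of Luciferin-PPXE, 25 uM (its KM). NADPH-driven reaction ran 60 min at RT after 10 min compound preincubation; data scaled to 57 uM ketoconazole as 100% inhibition.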

[2] = Confirmation and Secondary Assay for Modulators of Hemoglobin Beta Chain Splicing at IVS2 654 locus (AID 910; active means well fitted curve in the direction sought with a large enough effect; an effect the other way counts as inactive or inconclusive;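 further: per-well total GFP intensity by laser scanning cytometry after 2-day treatment; % of control where 0% means no effect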)
Procedure, shortened: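 HeLa cells stably carrying EGFP interrupted by mutant beta-globin IVS2-654 intron (CMV-driven) were treated with compound for 2 days at 37C; corrected splicing was scored as total peak GFP intensity per well (488 nm excitation, 500-520 nm emission).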

[3] = Confirmation and Secondary Assay for Modulators of Hemoglobin Beta Chain Splicing at IVS2 705 locus (AID 930; active means well fitted curve in the direction sought with a large enough effect; an effect the other way counts as inactive or inconclusive;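 further: HeLa cells stably expressing the EGFP-705 splicing reporter; GFP fluorescence per well restored by corrected splicing of the IVS2-705 intron in EGFP; % of control where 0% means no effect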)
Procedure, shortened: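 HeLa IVS2-705 EGFP reporter cells, 500/well, compound 2 d at 37C; correct splicing yields fluorescent EGFP. Control: 500 nM antisense PNA. Read-out: total peak GFP intensity.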

[4] = qHTS Assay for Lipid Storage Modulators (AID 1519; calls by dose curve); details: Drosophila S3 cells, BODIPY lipid droplet/cell ratio, laser cytometry, cells loaded with oleic acid
Procedure, shortened: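 Cells seeded at 5,000 per well were treated with compounds over a concentration series and loaded with oleic acid (400 uM, as added). Lipid droplet fluorescence (488 nm excitation, 500-530 nm channel) was read by laser-scanning cytometry and normalized to 20 uM Triacsin C.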

[5] = target: Ubiquitin carboxyl-terminal hydrolase 1 (Homo sapiens) (UniProt O94782); assay: Inhibitors of USP1/UAF1: Pilot qHTS (AID 504865; active means well fitted curve in the direction sought with a large enough effect; an effect the other way counts as inactive or inconclusive;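 further: rhodamine fluorescence freed from ubiquitin-rhodamine substrate followed over time; top concentration of the series differs between compounds; on the % scale 0 is the no-effect control and ±100 the full control effect; nearly all actives have a fitted effect of over 35% in size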)
Sequence of Ubiquitin carboxyl-terminal hydrolase 1 (Homo sapiens) (O94782 whole entry, looked up): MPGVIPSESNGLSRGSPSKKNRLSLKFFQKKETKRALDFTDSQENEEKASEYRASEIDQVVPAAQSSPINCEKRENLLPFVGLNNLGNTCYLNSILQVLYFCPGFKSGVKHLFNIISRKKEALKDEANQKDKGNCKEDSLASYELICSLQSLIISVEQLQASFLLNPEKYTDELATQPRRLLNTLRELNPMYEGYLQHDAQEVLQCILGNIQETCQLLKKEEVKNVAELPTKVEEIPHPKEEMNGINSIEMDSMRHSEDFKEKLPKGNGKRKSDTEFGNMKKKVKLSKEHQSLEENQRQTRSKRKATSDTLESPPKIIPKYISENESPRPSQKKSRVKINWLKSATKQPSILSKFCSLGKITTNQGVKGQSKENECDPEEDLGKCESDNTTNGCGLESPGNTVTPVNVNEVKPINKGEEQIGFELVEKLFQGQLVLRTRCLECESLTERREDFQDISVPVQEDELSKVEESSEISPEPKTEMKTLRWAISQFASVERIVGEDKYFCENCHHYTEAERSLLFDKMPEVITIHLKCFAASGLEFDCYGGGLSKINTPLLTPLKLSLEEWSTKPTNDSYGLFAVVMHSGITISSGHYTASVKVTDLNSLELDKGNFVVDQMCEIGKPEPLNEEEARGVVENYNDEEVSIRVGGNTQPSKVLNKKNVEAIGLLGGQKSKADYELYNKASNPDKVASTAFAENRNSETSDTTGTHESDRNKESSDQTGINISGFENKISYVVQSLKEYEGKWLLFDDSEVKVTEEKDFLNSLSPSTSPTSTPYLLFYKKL
Procedure, shortened: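 Kinetic fluorescence assay: 1nM USP1/UAF1, 15 min compound preincubation, then 150nM Ub-Rho; 480/540 nm.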

[6] = target: Voltage-gated inwardly rectifying potassium channel KCNH2 (Homo sapiens) (UniProt Q12809); assay: qHTS Assay for Small Molecule Inhibitors of the Human hERG Channel Activity (AID 588834; active means well fitted curve in the direction sought with a large enough effect; an effect the other way counts as inactive or inconclusive;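 further: lower thallium flux fluorescence means stronger hERG block; nearly all actives have a fitted effect of over 50% in size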; further: potency means the concentration at half of the fitted maximal effect)
Sequence of Voltage-gated inwardly rectifying potassium channel KCNH2 (Homo sapiens) (Q12809 whole entry, looked up): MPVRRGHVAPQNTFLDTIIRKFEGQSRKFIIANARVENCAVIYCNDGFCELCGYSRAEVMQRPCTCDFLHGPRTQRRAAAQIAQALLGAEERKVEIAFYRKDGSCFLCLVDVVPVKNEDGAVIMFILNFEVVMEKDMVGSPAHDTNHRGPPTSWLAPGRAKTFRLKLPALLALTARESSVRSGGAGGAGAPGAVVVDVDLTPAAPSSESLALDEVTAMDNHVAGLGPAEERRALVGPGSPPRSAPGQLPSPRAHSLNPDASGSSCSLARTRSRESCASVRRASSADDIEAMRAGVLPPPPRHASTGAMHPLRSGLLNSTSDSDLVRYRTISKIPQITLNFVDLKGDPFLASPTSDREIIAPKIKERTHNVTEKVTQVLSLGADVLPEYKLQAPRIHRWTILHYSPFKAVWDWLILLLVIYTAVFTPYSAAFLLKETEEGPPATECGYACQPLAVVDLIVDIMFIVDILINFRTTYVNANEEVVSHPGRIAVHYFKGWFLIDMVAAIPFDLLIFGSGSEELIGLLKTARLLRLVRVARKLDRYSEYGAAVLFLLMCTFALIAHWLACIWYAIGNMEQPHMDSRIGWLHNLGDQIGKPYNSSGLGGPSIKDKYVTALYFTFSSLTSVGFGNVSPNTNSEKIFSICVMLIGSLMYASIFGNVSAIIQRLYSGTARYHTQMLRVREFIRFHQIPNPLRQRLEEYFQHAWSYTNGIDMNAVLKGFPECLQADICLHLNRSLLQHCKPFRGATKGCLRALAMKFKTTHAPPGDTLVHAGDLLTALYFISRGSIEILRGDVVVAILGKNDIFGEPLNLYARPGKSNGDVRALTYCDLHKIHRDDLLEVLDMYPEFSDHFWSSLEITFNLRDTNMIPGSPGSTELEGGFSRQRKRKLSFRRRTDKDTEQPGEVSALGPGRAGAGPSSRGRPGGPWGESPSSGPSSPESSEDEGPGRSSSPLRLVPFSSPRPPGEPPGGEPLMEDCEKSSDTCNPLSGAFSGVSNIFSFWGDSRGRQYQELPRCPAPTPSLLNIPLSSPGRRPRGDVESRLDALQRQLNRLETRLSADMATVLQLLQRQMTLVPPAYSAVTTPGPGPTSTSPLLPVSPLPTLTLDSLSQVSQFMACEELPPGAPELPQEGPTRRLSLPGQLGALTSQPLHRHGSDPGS
Procedure, shortened: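 Cells were infected with hERG-BacMam virus for 4 hrs at room temperature, grown overnight, then seeded at 2000/well. After dye loading and roughly 10 min compound treatment, thallium influx was triggered and fluorescence recorded.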

[7] = tested on: HIV-1 nucleocapsid protein NCp7 (binding to TG oligonucleotide); assay: HIV Nucleocapsid (AID 346; call rule not given here;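 further: potency means the concentration at half of the fitted maximal effect; potency is for inhibitors that block NC binding and lower polarization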); details: HIV-1 NC / fluorescein-TGTGTGTG probe, fluorescence polarization
Procedure, shortened: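 NCp7 100 nM + fluorescein TG4xF 10 nM; Hepes pH 7.5/250mM NaCl/1uM ZnCl2/0.004% PEG 20000; 1 hr RT; FP, 45 s exposure; oligo-only wells as negative control.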

[8] = target: Lysosomal acid glucosylceramidase (Homo sapiens) (UniProt P04062); assay: Glucocerebrosidase-p2 (AID 348; in the data active means potency below about 10 µM; further: potency means the concentration at half of the fitted maximal effect); details: purified GBA, blue fluorogenic substrate, 40 min
Sequence of Lysosomal acid glucosylceramidase (Homo sapiens) (P04062 whole entry, looked up): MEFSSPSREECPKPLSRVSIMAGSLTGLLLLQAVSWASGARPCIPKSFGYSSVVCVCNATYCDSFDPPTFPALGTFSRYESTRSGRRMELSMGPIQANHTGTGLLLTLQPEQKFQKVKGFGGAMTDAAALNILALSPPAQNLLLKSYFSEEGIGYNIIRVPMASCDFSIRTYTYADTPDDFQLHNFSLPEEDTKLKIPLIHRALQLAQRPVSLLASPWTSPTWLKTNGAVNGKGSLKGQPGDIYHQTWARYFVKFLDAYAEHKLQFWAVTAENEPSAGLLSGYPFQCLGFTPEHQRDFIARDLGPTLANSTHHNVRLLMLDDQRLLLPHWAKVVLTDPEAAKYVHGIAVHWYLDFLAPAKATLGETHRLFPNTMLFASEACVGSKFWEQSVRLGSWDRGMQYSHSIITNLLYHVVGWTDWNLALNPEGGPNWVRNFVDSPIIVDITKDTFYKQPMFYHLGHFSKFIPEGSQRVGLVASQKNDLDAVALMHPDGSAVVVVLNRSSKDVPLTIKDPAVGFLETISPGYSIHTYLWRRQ
Procedure, shortened: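 Normal human glucocerebrosidase (0.2 nM) with blue fluorogenic substrate (80 uM final) in citrate/phosphate pH 5.9 with 10mM sodium taurocholate, 0.01% tween-20; 40 min RT, NaOH/glycine stop; fluorescence Ex 365/Em 440; AC50 from a titration from 0.6 nM upwards.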

[9] = AP1 Signaling Pathway (AID 357);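 further: ME-180 reporter cells stimulated with EGF at its EC50 level; on the % scale 0 is the no-effect control and ±100 the full control effect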
Procedure, shortened: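 Cells are seeded overnight, exposed to compound titrations and an EC50 level of EGF for 5 hours at 37 °C, then loaded with CCF4 dye for 2.5 hours. Beta-lactamase activity under the AP-1 element is read as a blue/green ratio.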

[10] = NFAT Signaling Pathway (AID 444); details: Jurkat NFAT-bla M1, carbachol, beta-lactamase ratio, 5 h;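 further: carbachol stimulus at about its EC50 of 1 µM final; on the % scale 0 is the no-effect control and ±100 the full control effect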
Procedure, shortened: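 Jurkat cells carrying an NFAT-driven β-lactamase reporter and co-transfected muscarinic M1 receptor were treated with compound plus carbachol (1 uM final, an EC50 level) for 5 h at 37 °C. CCF4 loading followed for 1 h at RT; 460/530 nm ratio gave %activity.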

[11] = Stat Signaling Pathway (AID 446);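 further: ME-180 cervical cancer cells given 40 pM IL-6 alongside compound; SIE-controlled beta-lactamase reporter measured as 460/530 nm FRET emission ratio; on the % scale 0 is the no-effect control and ±100 the full control effect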
Procedure, shortened: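 Compound effects on IL-6-induced STAT reporter activity were measured in ME-180 cells. After overnight culture, cells were co-treated with 40 pM IL-6 for 5 hrs before beta-lactamase substrate loading at room temperature.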

[12] = target: Glucocorticoid receptor (Homo sapiens) (UniProt P04150); assay: GR-EFC Redistribution (AID 451; calls by dose curve; further: potency means the concentration at half of the fitted maximal effect); details: CHO-K1 GR-EFC translocation, beta-gal luminescence, 2 h
Sequence of Glucocorticoid receptor (Homo sapiens) (P04150 whole entry, looked up, the tested form may be a part): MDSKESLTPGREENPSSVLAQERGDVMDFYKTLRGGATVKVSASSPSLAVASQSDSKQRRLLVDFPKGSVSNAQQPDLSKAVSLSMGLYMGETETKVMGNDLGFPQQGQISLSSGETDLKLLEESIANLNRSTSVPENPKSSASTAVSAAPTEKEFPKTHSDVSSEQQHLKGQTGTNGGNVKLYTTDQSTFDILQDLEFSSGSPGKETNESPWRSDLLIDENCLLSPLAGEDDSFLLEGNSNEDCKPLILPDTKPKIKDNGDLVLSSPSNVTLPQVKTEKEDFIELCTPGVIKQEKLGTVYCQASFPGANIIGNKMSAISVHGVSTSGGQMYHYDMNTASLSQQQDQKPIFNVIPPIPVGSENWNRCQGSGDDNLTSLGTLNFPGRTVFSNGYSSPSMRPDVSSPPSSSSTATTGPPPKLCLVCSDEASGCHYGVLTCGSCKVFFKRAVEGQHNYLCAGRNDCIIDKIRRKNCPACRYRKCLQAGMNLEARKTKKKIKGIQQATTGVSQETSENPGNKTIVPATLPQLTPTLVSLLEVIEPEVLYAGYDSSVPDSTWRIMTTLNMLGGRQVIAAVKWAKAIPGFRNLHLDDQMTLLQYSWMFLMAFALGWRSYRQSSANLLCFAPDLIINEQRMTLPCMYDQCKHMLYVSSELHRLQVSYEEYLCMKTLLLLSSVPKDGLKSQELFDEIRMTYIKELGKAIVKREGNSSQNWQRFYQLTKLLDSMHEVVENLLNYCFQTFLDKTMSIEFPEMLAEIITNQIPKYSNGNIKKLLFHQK
Procedure, shortened: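 CHO-K1 cells stably expressing nuclear-localized β-gal enzyme acceptor and GR fused C-terminally to the enzyme donor fragment; ligand-driven nuclear translocation restores β-gal by complementation. Compounds titrated up to 46 uM final, 2 h at 37 °C; luminescence read.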

[13] = target: Mitogen-activated protein kinase 10 (Mus musculus) (UniProt Q61831); assay: JNK3 AlphaScreen Assay (AID 530);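 further: kinase came from lysate of stimulated human HepG2 cells; signal reports phosphorylation of biotinylated GST-cJun 1-79 at Ser73 with 10 µM ATP; on the % scale 0 is the no-effect control and ±100 the full control effect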
Procedure, shortened: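 Biotinylated GST-cJun(1-79) served as substrate for JNK3 in HepG2 lysates stimulated with IL-1beta and TNF-alpha. ATP was 10 uM final, pH 7.6. Ser73 phosphorylation was quantified by AlphaScreen (680 nm excitation).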

[14] = target: 3',5'-cyclic-AMP phosphodiesterase 4B (Homo sapiens) (UniProt Q07343); assay: qHTS Assay for Inhibitors of PDE-IV (AID 607; active means well fitted activation curve with a large enough effect in the main read-out, with a control signal flat, not every such curve was filed as active; further: % of control where 0% means no effect)
Sequence of 3',5'-cyclic-AMP phosphodiesterase 4B (Homo sapiens) (Q07343 whole entry, looked up): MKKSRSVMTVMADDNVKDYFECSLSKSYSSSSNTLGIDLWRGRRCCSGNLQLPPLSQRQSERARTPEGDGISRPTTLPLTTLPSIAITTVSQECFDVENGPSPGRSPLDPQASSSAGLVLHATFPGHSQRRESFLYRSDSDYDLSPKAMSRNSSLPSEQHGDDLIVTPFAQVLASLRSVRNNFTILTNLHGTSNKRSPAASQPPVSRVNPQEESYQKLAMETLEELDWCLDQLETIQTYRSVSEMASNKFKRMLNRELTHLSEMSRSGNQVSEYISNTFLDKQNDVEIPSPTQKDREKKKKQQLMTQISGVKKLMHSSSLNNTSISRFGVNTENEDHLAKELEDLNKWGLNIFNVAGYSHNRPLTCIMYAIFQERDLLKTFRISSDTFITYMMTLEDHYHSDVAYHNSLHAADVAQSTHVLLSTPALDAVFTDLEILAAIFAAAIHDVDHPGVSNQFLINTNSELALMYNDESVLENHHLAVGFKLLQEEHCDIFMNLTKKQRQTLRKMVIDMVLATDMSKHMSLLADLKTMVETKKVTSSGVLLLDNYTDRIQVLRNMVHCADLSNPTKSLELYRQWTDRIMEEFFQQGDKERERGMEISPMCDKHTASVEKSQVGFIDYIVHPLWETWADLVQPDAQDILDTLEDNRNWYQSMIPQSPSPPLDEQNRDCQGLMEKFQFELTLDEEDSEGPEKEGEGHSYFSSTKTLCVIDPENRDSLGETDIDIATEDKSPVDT
Procedure, shortened: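 ACTOne HEK293 cells carry a modified cAMP-gated CNG channel and express endogenous PDE4; plated 1000 cells/well, compounds up to 22.9 uM final. Membrane-potential dye fluorescence (ex 535/em 590) was read; parental cells received 10 uM forskolin + 100 uM RO 20-1724.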

[15] = target: Cytochrome P450 3A4 (Homo sapiens) (UniProt P08684); assay: qHTS Assay for Activators of Cytochrome P450 3A4 (AID 885; active means well fitted curve in the direction sought with a large enough effect; an effect the other way counts as inactive or inconclusive; further: nearly all actives have a fitted effect of over 65% in size; further: potency means the concentration at half of the fitted maximal effect)
Procedure, shortened: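 CYP3A4 activity: Luciferin-PPXE O-dealkylation, 25uM substrate, 200mM KPO4, RT throughout. Read-out is luciferase luminescence; higher values reflect activation.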

[16] = target: Cytochrome P450 1A2 (Homo sapiens) (UniProt P05177); assay: p450-cyp1a2 (AID 410; calls by dose curve; further: potency means the concentration at half of the fitted maximal effect;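 on activity change, negative = inhibition: -100% = full effect of reference inhibitor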)
Sequence of Cytochrome P450 1A2 (Homo sapiens) (P05177 whole entry, looked up): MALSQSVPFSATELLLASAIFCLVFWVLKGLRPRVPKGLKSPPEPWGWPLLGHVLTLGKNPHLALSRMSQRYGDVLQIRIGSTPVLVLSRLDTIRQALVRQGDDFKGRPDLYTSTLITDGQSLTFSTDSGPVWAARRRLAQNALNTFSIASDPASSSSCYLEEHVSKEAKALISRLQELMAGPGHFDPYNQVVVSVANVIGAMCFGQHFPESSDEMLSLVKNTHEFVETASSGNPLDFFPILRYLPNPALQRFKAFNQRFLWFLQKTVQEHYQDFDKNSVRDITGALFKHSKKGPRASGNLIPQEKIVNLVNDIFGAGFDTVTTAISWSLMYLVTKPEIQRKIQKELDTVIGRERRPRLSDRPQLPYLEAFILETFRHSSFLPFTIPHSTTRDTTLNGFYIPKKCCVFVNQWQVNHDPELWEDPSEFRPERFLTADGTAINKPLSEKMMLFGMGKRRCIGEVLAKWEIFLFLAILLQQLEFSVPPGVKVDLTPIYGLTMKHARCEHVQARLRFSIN
Procedure, shortened: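 20nM CYP1A2, 100uM Luciferin-ME (=Km), 100mM KPO4; cpd 10 min RT; +NADPH regen, 60 min RT; stop/detect 20 min; luminescence. Normalized to furafylline 57 uM = full inhibition.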

[17] = target: Glucocorticoid receptor (Homo sapiens) (UniProt P04150); assay: GR-GFP Redistribution (AID 450;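 active means compounds whose dose series gives a full or clear partial fitted curve of increased nuclear translocation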; further: potency means the concentration at half of the fitted maximal effect); details: U2OS GR-GFP nuclear translocation, laser cytometry, 2 h
[18] = qHTS profiling for inhibitors of Plasmodium falciparum proliferation (AID 504749; active means well fitted curve in the direction sought with a large enough effect; an effect the other way counts as inactive or inconclusive; further: potency means the concentration at half of the fitted maximal effect;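 on activity, negative = inhibition: 0% = DMSO vehicle and full inhibition = artemisinin control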; on all read-outs here: nearly all actives have a fitted effect of over 60% in size); details: P. falciparum in erythrocytes, SYBR Green DNA, 72 h; for activity, negative = inhibition: at 12.8 µM (top of the series)
Procedure, shortened: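 Fluorescence of SYBR Green-bound parasite DNA, read at 485/535 nm, served as the growth measure. Infected erythrocytes were cultured with compound 72 h; artemisinin (0.29 uM) and DMSO wells defined the normalization range.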

[19] = target: Cytochrome P450 2D6 (Homo sapiens) (UniProt P10635); assay: qHTS Assay for Inhibitors and Substrates of Cytochrome P450 2D6 (AID 891; active means well fitted curve in the direction sought with a large enough effect; an effect the other way counts as inactive or inconclusive; further: potency means the concentration at half of the fitted maximal effect; nearly all actives have a fitted effect of over 60% in size)
Procedure, shortened: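 Luminescent read-out of luciferin formed by 5 nM human CYP2D6 demethylating 30 uM Luciferin-ME EGE (Km level) over 60 min at room temperature after NADPH regeneration addition. Data normalized to full inhibition by 1.43 uM quinidine.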

[20] = measured here: cell count channel max response
[21] = measured here: lipid channel max response

CCc1cccc(CC)c1N(COC)C(=O)CCl
-0.808%: max response [4, 20]
inactive: Potency [1] | Potency [2] | Potency [3] | activity change, negative = inhibition ([4]; at 57.5 µM (top of the series)) 1.98% | Potency [5] | Potency [6]
0.291%: max response [4, 21]

N#Cc1ccc(CN2CC[C@@]3(CCCNC3)C2)cc1
inactive: Potency [7] > 20 µM | Potency [8] > 11.4 µM | outcome [9] | activity change, negative = inhibition ([10]; at 7.69 µM (top of the series)) -7.45% | outcome [11] | Potency [12] > 46 µM | outcome [13] | Potency [14] | Potency [15] | activity change, negative = inhibition ([4]; at 57.5 µM (top of the series)) 2.19%
21.9%: max response [4, 21]
16.6%: max response [4, 20]

C[C@H]1CN(C2CCC(C#N)(c3ccc(F)cc3)CC2)CC[C@@]1(C(=O)O)c1ccccc1 (some centres not stated)
inactive: outcome [9] | Potency [16] | activity change, negative = inhibition ([10]; at 17.2 µM (top of the series)) -14% | outcome [11] | Potency [17] > 20.6 µM | Potency [12] > 20.6 µM | outcome [13] | Potency [14] | activity change, negative = inhibition ([4]; at 25.7 µM (top of the series)) -3.1% | activity, negative = inhibition ([18]; parasite line A) 1.54% | activity, negative = inhibition ([18]; parasite line B) 12.6%
-19.6%: max response [4, 20]
-20.8%: max response [4, 21]

O=S1OCC2C(CO1)C1(Cl)C(Cl)=C(Cl)C2(Cl)C1(Cl)Cl (configuration not stated)
active: Potency [6] 28.2 µM
inactive: outcome [13] | Potency [15] | Potency [2] | Potency [3] | activity change, negative = inhibition ([4]; at 57.5 µM (top of the series)) 5.66% | Potency [5]
5.32%: max response [4, 21]
-0.733%: max response [4, 20]

CNC[C@H](O)c1ccc(O)c(OC)c1
8.44%: max response [4, 21]
inactive: outcome [9] | Potency [16] | activity change, negative = inhibition ([10]; at 17.2 µM (top of the series)) 3.38% | outcome [11] | Potency [17] > 20.6 µM | Potency [12] > 20.6 µM | outcome [13] | Potency [14] | activity change, negative = inhibition ([4]; at 25.7 µM (top of the series)) -0.567% | Potency [5]
7.01%: max response [4, 20]

CC(=O)O[C@H]1CC[C@@]2(C)C(=CC[C@@H]3[C@H]2CC[C@]2(C)C(=O)CC[C@H]32)C1
-9.47%: max response [4, 20]
inactive: outcome [9] | Potency [16] | activity change, negative = inhibition ([10]; at 17.2 µM (top of the series)) -13.7% | outcome [11] | Potency [17] > 20.6 µM | Potency [12] > 20.6 µM | outcome [13] | Potency [14] | Potency [1] | activity change, negative = inhibition ([4]; at 25.7 µM (top of the series)) -0.861% | activity, negative = inhibition ([18]; parasite line A) 8.47% | activity, negative = inhibition ([18]; parasite line B) 10.9%
active: Potency [15] 12.6 µM
-12.6%: max response [4, 21]

C[C@H](N)[C@@H](O)c1ccccc1
17%: max response [4, 20]
20.5%: max response [4, 21]
inactive: outcome [9] | Potency [16] | activity change, negative = inhibition ([10]; at 17.2 µM (top of the series)) 10.1% | outcome [11] | Potency [17] > 20.6 µM | Potency [12] > 20.6 µM | outcome [13] | Potency [14] | activity change, negative = inhibition ([4]; at 25.7 µM (top of the series)) 1.99% | Potency [5] | activity, negative = inhibition ([18]; parasite line A) -2.43% | activity, negative = inhibition ([18]; parasite line B) 9.04%

COc1ccc(NC(=O)N2CCC3(CC2)CCN(C(=O)Oc2ccccc2)CC3)cc1
inactive: Potency [8] > 11.4 µM | outcome [9] | activity change, negative = inhibition ([10]; at 7.69 µM (top of the series)) 5.41% | outcome [11] | Potency [12] > 46 µM | outcome [13] | Potency [14] | activity change, negative = inhibition ([4]; at 57.5 µM (top of the series)) -1.68%
-23.2%: max response [4, 20]
-21.9%: max response [4, 21]

COc1ccc2c(c1OC)CN1CCc3cc4c(cc3[C@H]1C2)OCO4
active: Potency [16] 1.58 µM | Potency [19] 0.0631 µM | Potency ([18]; parasite line A) 2 µM
inactive: outcome [9] | activity change, negative = inhibition ([10]; at 17.2 µM (top of the series)) -25.2% | outcome [11] | Potency [17] > 20.6 µM | Potency [12] > 20.6 µM | outcome [13] | Potency [14] | activity change, negative = inhibition ([4]; at 25.7 µM (top of the series)) -2.73% | Potency [5]
-16.8%: max response [4, 20]
-19%: max response [4, 21]
